# Source: PubChem BioAssay
# A selection: hits, their analogues and other compounds. The true share with any hit is near 14%.
# Pf growth 48h – P. falciparum growth inhibition at 48 hours (one generation); actives 5.9% (n = 310,000); Potency, µM (doses to about 28.7 µM), usual class: inhibitors; P. falciparum luciferase growth in erythrocytes, 48 h
#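 First compound was added to culture medium, then infected red cells at 0.1% parasitemia and 2% hematocrit (final). After incubation at 37 C under 5% CO2, luciferase detection reagent was dispensed and light output recorded.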
# Pf growth 96h – P. falciparum growth inhibition at 96 hour, primary screen for plastid delayed-death inhibitors. Potency, µM (titrated, usually from 28.7 µM), usual class: inhibitors. actives 6.9% (n = 320,000). P. falciparum luciferase reporter growth, 96 h
#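 Delayed-death screen, second-generation endpoint: infected erythrocytes, 2% hematocrit, 0.05% parasitemia final; 96 hours at 37 C, 5% CO2; luciferase detection reagent; luminescence decrease equals reduced growth.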
# HCMV antiviral – inhibitors of human cytomegalovirus | actives 4.5% (n = 410,000) | HFF cells, HCMV-luciferase reporter, 72 h; hits give low values | activity change, negative = inhibition, % at 57.5 µM | AID 1259415; in the data active = activity change below about -60%; inconclusive = no clear call, values can overlap the other calls; inactive = above about -39%
#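 Cell-based, HFFs, 1000 cells/well, 16 h 37C; cpds in DMSO + HCMV-luc, MOI 1 PFU/cell; 72 h 37C; OneGlo luminescence after 5 min RT; norm. to buffer vs Salinomycin 10uM.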
# Sm TGR block – blocks Schistosoma mansoni thioredoxin glutathione reductase. Potency, µM (top dose mostly 114 µM), actives largely listed as inhibitors. Q962Y6. actives 3% (n = 360,000). purified TGR, DTNB reduction, TNB absorbance 405 nm; note: nearly all actives have a fitted effect of over 60% in size
#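 First, TGR (20 nM dispensed) and NADPH were mixed with compound. Second, a 15 min room-temperature incubation followed. Third, further NADPH and then DTNB were added to start the reaction. Finally, TNB absorbance was monitored kinetically.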
# FBPA Giardia inh – inhibitors of Giardia lamblia fructose-1,6-bisphosphate aldolase | Potency, µM (top dose mostly 59.6 µM), actives largely listed as inhibitors | actives 0.71% (n = 290,000) | purified Giardia FBPA | AID 2451 | A8B2U2; note: nearly all actives have a fitted effect of over 55% in size
# Target sequence (A8B2U2 whole entry, looked up): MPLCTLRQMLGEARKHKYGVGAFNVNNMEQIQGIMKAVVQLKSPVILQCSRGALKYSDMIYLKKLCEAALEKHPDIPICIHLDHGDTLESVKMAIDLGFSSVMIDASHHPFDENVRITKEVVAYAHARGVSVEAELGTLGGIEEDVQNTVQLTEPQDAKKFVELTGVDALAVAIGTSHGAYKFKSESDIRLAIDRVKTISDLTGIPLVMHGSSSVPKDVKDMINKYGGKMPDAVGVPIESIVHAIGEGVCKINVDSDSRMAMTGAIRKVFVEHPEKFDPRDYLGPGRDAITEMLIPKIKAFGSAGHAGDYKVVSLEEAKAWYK
#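 40 nM FBPA preincubated 10 min at RT with compound (up to 57.5 uM final), then substrate plus GAPDH/TPI/NAD/arsenate coupling and diaphorase/resazurin added. Fluorescence read after 20 min at RT, 525/598 nm.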
# Numbers stand for hits; . = inactive; ? = inconclusive; / = no result shown; ! = a repeat was not active. Unless noted, calls come from the whole dose curve; as a rule, active = well fitted curve in the direction sought with a large enough effect; inconclusive = small, poorly fitted or top-dose-only effect, or another doubt; inactive = no such curve, though single readings can be large; an effect the other way counts as inactive or inconclusive.
SMILES,Pf growth 48h,Pf growth 96h,HCMV antiviral,Sm TGR block,FBPA Giardia inh
CC(=O)c1ccc(NC(=O)C(C)OC(=O)C2CCN(c3ccc(C(F)(F)F)cn3)CC2)cc1 (centres undefined),?,.,.,.,/
CCCC[n+]1ccn(C2=C([O-])c3ccccc3C(=O)/C2=N\S(=O)(=O)c2ccccc2)c1,1.85µM,8.28µM,?,.,/
CCOC(=O)c1c(NC(=O)C(C)Sc2cn(CCNC(=O)c3ccccc3OC)c3ccccc23)sc2c1CCC2 (centres undefined),/,/,.,.,/
COc1ccc2cc1Oc1ccc(cc1)C[C@H]1c3cc(c(OC)cc3CCN1C)Oc1c(OC)c(OC)cc3c1[C@@H](C2)N(C)CC3,2.3µM,1.5µM,-66,35µM,.
CCOc1ccc(NC(=O)CSc2nnc(-c3ccco3)n2C)cc1,.,?,.,.,.
CC(C)S(=O)(=O)c1oc(-c2ccc(F)cc2)nc1S(=O)(=O)c1ccccc1,/,/,-97,0.89µM,/
Cc1oc2c(C)c3oc(=O)c(CCC(=O)N4C[C@H]5C[C@@H](C4)c4cccc(=O)n4C5)c(C)c3cc2c1C,?,12µM,.,.,.
CC(C)(C)N1CC(c2nc3ccccc3n2CCOc2ccccc2)CC1=O (centres undefined),/,5.86µM,.,.,.
COc1ccc(-c2[nH]ncc2CN2CCC(O)(c3ccc(Cl)cc3)CC2)cc1,?,12µM,.,.,.
CCOC(=O)CNC(=O)Cn1cnc2c(oc3ccccc32)c1=O,.,.,.,.,.
O=C(O)c1cc(-c2cccs2)nn1-c1cccc(Cl)c1,.,.,.,.,.
CC1CCCC(C)N1S(=O)(=O)c1ccc(NC(=O)CCn2cnc3ccccc3c2=O)cc1 (centres undefined),13.1µM,/,.,.,.
CCOC(=O)c1ccc(-c2ccc(/C=C(\C#N)C(=O)Nc3ccc(C)cc3OC)o2)cc1,/,/,.,.,/
CCCCCCn1c(O)c(C=NC2CCCCC2N)c(=O)[nH]c1=O (centres undefined),.,6.6µM,/,.,.
COc1ccc(C(=O)NCCc2nnc3ccc(SCC(=O)N4CCCC4)nn23)cc1,.,.,.,.,/
O=C(c1cc2ccccc2oc1=O)N(Cc1ccco1)Cc1cccs1,.,.,.,28µM,.
Cc1ccc(S(=O)(=O)Nc2cc(C(=O)NCCN3CCCC3)ccc2N2CCCCC2)cc1,12µM,/,.,.,.
Cc1oc(-c2ccc(Cl)cc2)nc1Cn1c(=O)cc(C)c2c(C)nn(-c3cccc(F)c3)c21,/,/,.,.,/
Cc1ccc(C2C3=C(CC(C)(C)CC3=O)NC3=C2C(=O)c2ccccc23)cc1 (centres undefined),5.2µM,1.9µM,-65,.,.
Cc1ccc(C(=O)NC(=C(Cl)Cl)S(=O)(=O)c2ccc(C)cc2)cc1,.,.,-60,18µM,.
Cc1cc(-c2ccc(C)c(S(=O)(=O)NCc3ccc(Br)cc3)c2)on1,.,.,-64,.,.
Cc1ccc(-c2cn(-c3ccc(OC(F)F)cc3)c3[n+]2CCCCC3)cc1,1.31µM,?,-88.6,.,.
CC(Sc1ccc(S(=O)(=O)N2CCOCC2)cn1)C(=O)Nc1ccc(Cl)cc1Cl (centres undefined),11.7µM,?,.,.,/
CC1(OC(=O)C2CCCC2)C(=O)C=C2C=C(c3ccsc3)N(C3CCCCC3)C=C2C1=O (centres undefined),12µM,?,.,.,?
CC(C)C(=O)NC(c1ccc([N+](=O)[O-])cc1)c1c(O)ccc2ccccc12 (centres undefined),1.9µM,2.6µM,.,.,.
SMILES,Pf growth 48h,Pf growth 96h,HCMV antiviral,Sm TGR block,FBPA Giardia inh
CSc1oc(-c2ccc(F)cc2)nc1S(=O)(=O)c1ccccc1,.,?,.,.,.
Cc1ccc(/C=N\NC(=O)COc2ccc(C)cc2[N+](=O)[O-])cc1,?,?,.,.,.
CCC(Sc1nnc(C)n2c1cc1occc12)C(=O)Nc1ccccc1F (centres undefined),/,/,.,.,/
Cc1ccccc1OCC(=O)N1CCC(c2nc3ccccc3s2)CC1,/,/,.,.,/
Cc1cccc2c1-c1sc(C(=O)N(C)c3cccc(C(F)(F)F)c3)cc1CO2,/,/,.,.,/
CC(CN1C(C)CCCC1C)OC(=O)c1cccc(Br)c1 (centres undefined),.,.,.,.,.
CCN(CC)S(=O)(=O)c1ccc(Cl)c(C(=O)NCC2CCCO2)c1 (centres undefined),.,10µM,.,.,.
COc1cccc(-c2nc(C(=O)NCC3CCCO3)cc3c2[nH]c2ccccc23)c1 (centres undefined),?,8.28µM,.,.,.
CC(NC(=O)Cc1ccc(S(=O)(=O)N2CCOCC2)s1)c1ccc(Br)cc1 (centres undefined),/,/,.,/,/
CC1=CC(=O)C=C(C)C1=NOS(=O)(=O)c1ccccc1,.,/,-97.5,3.98µM,3.97µM
COc1ccccc1CNc1cc(-c2ccccc2C(F)(F)F)ncn1,/,/,/,/,.
CN(CCCNC(=O)c1ccccc1F)CCCNC(=O)c1ccccc1F,?,9.3µM,.,.,.
COc1ccccc1N1CCN(C(=O)C2CCCN(S(=O)(=O)c3ccc4c(c3)oc(=O)n4C)C2)CC1 (centres undefined),12µM,.,-60!,.,.
COc1ccc(S(=O)(=O)N(C)C)cc1NC(=O)c1ccc(OCC2CCCO2)cc1 (centres undefined),/,/,.,/,/
O=C(Nc1cccc(S(=O)(=O)N2CCOCC2)c1)c1ccc2c(=O)n3c(nc2c1)CCCCC3,.,?,-84,.,.
Nc1c(Cl)ncnc1N/N=C/c1ccncc1,.,.,.,44.7µM,.
O=C(O)COc1ccccc1/C=N/NC(=O)CN1CCN(S(=O)(=O)c2ccc(Br)cc2)CC1,.,.,.,.,.
Cc1nn(-c2cccc(Cl)c2)c2nc(-c3ccco3)cc(C(=O)O)c12,/,?,.,15.8µM,?
COc1cccc(CNC(=O)CSc2ncc(S(=O)(=O)c3ccc(Br)cc3)c(=O)[nH]2)c1,/,/,.,.,/
Cc1ccc(/C=C/C(=O)c2cc(Br)ccc2OC(=O)c2ccco2)cc1,13.1µM,?,?,.,.
CCOC(=O)N1CCN(C(=O)CSc2nc3c(c(=O)n2-c2ccccc2OC)SCC3)CC1,?,1.31µM,.,.,.
CC(C)Cc1ccc(CN2CCCC(NC(=O)Cn3cnnn3)C2)cc1 (centres undefined),.,?,.,.,/
CCCOc1ccc(CCC(=O)N/N=C/c2ccc([N+](=O)[O-])o2)cc1,?,12µM,.,.,.
CC1(OC(=O)C2CCCC2)C(=O)C=C2C=C(c3ccsc3)N(CCc3c[nH]c4ccccc34)C=C2C1=O (centres undefined),9.3µM,13µM,/,?,?
O=C(O)C1CCC(N2C(=O)c3c(Cl)c(Cl)c(Cl)c(Cl)c3C2=O)CC1 (centres undefined),.,?,/,.,.
COc1ccc(-c2nc3n(n2)C(c2cccnc2)C(C(N)=O)=C(C)N3)cc1 (centres undefined),.,12µM,.,.,.
Cc1cc2c(cc1S(=O)(=O)Nc1cc(C(F)(F)F)cc(C(F)(F)F)c1)OCC(=O)N2,/,/,.,.,/
COc1ccc(C)cc1S(=O)(=O)N1CCCC(C(=O)N2CCOCC2)C1 (centres undefined),.,.,.,.,.
CCOc1ccc(-n2nc(CO)c(C(=O)NCCCc3ccccc3)n2)cc1,/,/,.,.,/
O=C(CCC(=O)c1ccc(F)cc1)NC1CCCN(Cc2ccccc2F)C1 (centres undefined),.,13.1µM,.,.,.
